About 83,000 compounds went through this panel and 20% of them were active in at least one assay; those are over-represented in the sample as a whole.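 For each line, cells grew in 96-well plates with the test compound present at a single concentration for 48 hours.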 Unmarked numbers belong to inactive results. The source made the active and inactive calls.
System: CCRF-CEM leukemia
Test: NCI-60 one-dose screen, 48 h (100 = growth as untreated, 0 = no growth, -100 = all killed)
Details: 10 µM unless noted
Experimental: Growth inhibition of the CCRF-CEM human tumor cell line is measured as a screen for anti-cancer activity. Cells are grown in 96 well plates and exposed to the test compound for 48 hours. Compounds are tested at a single concentration, which is 10^-5 M for most compounds. The reported endpoint is percent growth (GI% or GIPRCNT), where numbers from 0 - 100% represent growth inhibition, and numbers from -100% - 0 represent cell death. For example, a value of 40 represents 60% growth inhibition. A value of 0 means no net growth occurred over the course of the experiment. A value of -40 indicates 40% of cells at the beginning of the experiment died by the end of the experiment. A value of -100 means all cells are dead at the end of the experiment.
NCI-60 Human Tumor Cell Lines Screen was performed using the standard one-dose NCI protocol, which is described in more detail at https://dtp.cancer.gov/discovery_development/nci-60/default.htm.
Compounds with GIPRCNT values below 10 were considered active. Activity score was based on GIPRCNT using the following formula: […]
Score is 0 for GIPRCNT values of 100 or above, 50 for GIPRCNT values of 0, and 100 for GIPRCNT values of -100.

Going from `COc1ccc(-c2nc(C#N)c(NCC(c3ccc(Cl)cc3)N3CCCCC3)o2)cc1` (stereo not given) to `CC(=O)c1ccc(NC(=O)CSc2nnc(-c3cc(-c4ccc(Cl)cc4)nc4ccccc34)o2)cc1`, the growth falls from 86.9% to 60.8%.

Compared with `C[C@H](Oc1cc(-c2cnn(C3CCNCC3)c2)cnc1N)c1c(Cl)ccc(F)c1Cl`, `COc1cc(-c2cn(-c3ccc(Cl)c(Cl)c3)c(=O)[nH]2)cc(OC)c1OC` is higher in growth: 34.6% for the first, 99.6% for the second.

Compared with `CCCCn1c2cc(OCc3cn(-c4ccc(Cl)cc4)nn3)ccc2c2ccnc(C)c21`, `COc1ccc(-n2nc(C(=O)NCC(=O)O)nc2-c2ccccc2)cc1` is higher in growth: 30.5% for the first, 102% for the second.

First: COc1cc(NCC(=O)Nc2cc(Nc3cccc(C(F)(F)F)c3)ncn2)c(Cl)c(OC)c1Cl
Second: COc1cc(-c2csc(NC(=O)Nc3cc(Cl)cc(Cl)c3)n2)cc(OC)c1OC
The growth of the first is higher: 72.5% for the first, 13.5% for the second.

Going from `N#Cc1c(-c2ccc(F)cc2)nc(N/N=C/c2c[nH]c3ccccc23)nc1N1CCOCC1` to `CSc1nc(-c2ccc(F)cc2)c(C#N)c(N2CCOCC2)n1`, the growth rises from 40.5% to 81%.

Compared with `Nc1cc(N)c(S(=O)(=O)O)cc1N=Nc1cc([N+](=O)[O-])ccc1O`, `Cc1nc2sc(C(=O)Nc3cccc(Cl)c3C)c(N)c2cc1C(C)O` (stereo not given) is lower in growth: 93.9% for the first, 14.2% for the second.

Compared with `O=C1C(Cl)=C(NCCCN(CCCNC2=C(Cl)C(=O)c3ccccc3C2=O)C2=C(Cl)C(=O)c3ccccc3C2=O)C(=O)c2ccccc21`, `Cc1cc(Cl)cc(CN(Cc2ccccc2)Cc2c(O)ccc3ccccc23)c1O` is higher in growth: 34.6% for the first, 99.2% for the second.

First: CCO/C=N/S(=O)(=O)c1cc2c(cc1Cl)NC=NS2(=O)=O
Second: Cc1cc(C)n(-c2nc(-c3cccs3)c(C#N)c(=O)[nH]2)n1
The growth of the first is lower: 95.7% for the first, 103% for the second.

First: O=C1CC(c2ccc(O)c(O)c2)Oc2cc(O)c([C@@H]3O[C@H](CO)[C@@H](O)[C@H](O)[C@H]3O)c(O)c21 (stereo not given in full)
Second: O=C1CC23OC4ON=C(Br)C4C2C(O)c2ccccc2N13 (stereo not given)
The growth of the first is lower: 97.3% for the first, 111% for the second.

Going from `c1ccc(Sc2ncccn2)nc1` to `Cc1c(C(=O)Nc2nc3ccccc3[nH]2)cnn1-c1ccccn1`, the growth falls from 104% to 90.8%.

Compared with `C/C(=C\c1cnc(C)s1)[C@@H]1C[C@@H]2O[C@@H]2CCC[C@H](C)[C@H](O)[C@@H](C)C(=O)C(C)(C)[C@@H](O)CC(=O)O1`, `Nc1c(C(=O)Nc2ccccn2)sc2nc3c(cc12)C(=O)CCC3` is higher in growth: 30.7% for the first, 47.9% for the second.

Compared with `COc1cc(NC(=O)Nc2cnc(Nc3ccc(N4CCOCC4)cc3)nc2Oc2ccc(C(F)(F)F)cc2)cc(OC)c1`, `Nc1n[nH]c2cccc(C#Cc3cccc(NC(=O)c4cc(N5CCOCC5)cc(C(F)(F)F)c4)c3)c12` is lower in growth: 89.4% for the first, 44.2% for the second.

Going from `Cc1cnc(SCc2ccc(Cl)cc2)[nH]c1=S` to `COc1ccc2nc3nc4ccc[nH]c4cc3c2c1`, the growth falls from 106% to 97.5%.

Going from `COC(=O)c1ccc2c(c1)n(Cc1ccc3ccccc3c1)c[n+]2Cc1ccc2ccccc2c1` to `NC(=O)C(O)(c1ccccc1)c1ccccc1`, the growth rises from 27.5% to 87.9%.

In the case of `CNS(=O)(=O)c1cccc(-c2ccc3c4c(n(C)c(=O)c3c2)-c2ccccc2C4=O)c1`, the growth is reported as 6.13% (active).
For `COC(=O)CCc1n(Cc2ccc3ccccc3c2)c2ccccc2[n+]1Cc1ccc2ccccc2c1`, the growth was 9.86% (active).
`CN(C)[C@@H]1C(=O)C(C(N)=O)=C(O)[C@@]2(O)C(=O)C3=C(O)c4c(O)cc(CN5CCc6ccccc6C5)c(Cl)c4C[C@H]3C[C@@H]12` was tested, and the growth was -40.7% (active).
In the case of `COC(=O)c1nc(-c2ccccc2)oc1S(=O)(=O)n1nc(C)cc1N`, the growth is reported as 9.2% (active).
In the case of `C=C1C(=O)O[C@H]2[C@H]1CC/C(COC(=O)CCCCCCC(=O)OC/C1=C/CC[C@@]3(C)O[C@H]3[C@H]3OC(=O)C(=C)[C@@H]3CC1)=C\CC[C@@]1(C)O[C@@H]21`, the growth is reported as 4.54% (active).
With `Cc1ccc(C(=O)/C(=C/c2ccc([N+](=O)[O-])cc2)S(=O)Cc2ccccc2)cc1` (stereo not given) the growth was 6.67% (active).
`COc1ccc(-c2[nH]c3ccccc3c2C=C(C#N)C#N)cc1` was tested, and the growth was -5.77% (active).
For `COC(=O)/C=C1\SC(=Nc2ccc(C(F)(F)F)cc2)N(CCc2c[nH]c3ccccc23)C1=O`, the growth was 3.88% (active).
In the case of `CCCn1cc(/C=N\N=C2\C(=O)Nc3ccc(C)cc32)c2ccccc21`, the growth is reported as -0.646% (active).
For `COc1ccc(/C=C/C(=O)C(CC2CCC2)C(=O)/C=C/c2ccc(OC)c(OC)c2)cc1OC`, the growth was 8.4% (active).
For `NS(=O)(=O)c1ccc(C2C3=C(CCCC3=O)OC3=C2C(=O)c2ccccc2C3=O)cc1` (stereo not given), the growth was -10.5% (active).
`C=C1C(=O)O[C@H]2[C@H]1CC/C(COC(=O)c1cccnc1)=C\CC[C@@]1(C)O[C@@H]21` was tested, and the growth was 3.51% (active).
